Source: PubChem BioAssay (EPA / NIEHS)
Active and inactive are the calls of the source. Rule for the calls: active = hit-call score of the fitted dose curve at least 0.9, where 1 is the maximum; inactive = score below 0.9.

Tests used:
[1] = APR_HepG2_CellCycleArrest_24hr: Apredica 24-hour HepG2 Assay for Cell Cycle Arrest (AID 2282905); conditions: imaging, actives raise or lower the signal;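 note: cell cycle arrest scored as ratio of 2N to 4N nuclear DNA content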
How it was run: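 Readout: Hoechst 33342 nuclear DNA content by high-content fluorescent imaging, six images/well, 20x. Human HepG2 liver cells, 24 hr compound exposure, 0.39–200 uM, final DMSO 0.5% v/v. Gain or loss fitted relative to DMSO baseline.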

[2] = APR_HepG2_NuclearSize_24hr: Apredica 24-hour HepG2 Assay for Nuclear Size (AID 2282907); conditions: high-content imaging, actives raise or lower the signal
How it was run: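 Read-out: nuclear diameter from Hoechst 33342 (2 ug/mL) imaging of fixed HepG2 cells, 20x, six fields/well. Compounds ran at 0.39–200 uM for 24 hr, 0.5% DMSO final. Gain or loss was fitted bidirectionally relative to the DMSO baseline.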

[3] = APR_HepG2_CellLoss_24hr: Apredica 24-hour HepG2 Assay for Cell Loss (AID 2282908); conditions: high-content imaging;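 for AC50: fit in both directions so a hit may be cell loss or gain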
How it was run: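 Read-out: Hoechst 33342-stained nuclei counted by automated fluorescence imaging after formaldehyde fixation and Triton permeabilization. Ten concentrations, 0.39 to 200 uM, duplicate wells, 0.5% DMSO final. Gain or loss of signal fitted relative to DMSO baseline.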

[4] = APR_HepG2_MicrotubuleCSK_24hr: Apredica 24-hour HepG2 Assay for Microtubule CSK Stabilty (AID 2282909); conditions: HepG2 microtubule cytoskeleton imaging, actives raise or lower the signal
How it was run: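 Read-out: alpha-tubulin immunofluorescence intensity by automated high-content imaging of fixed HepG2 cells after 24 h compound treatment. Ten concentrations, 0.39 to 200 uM, in duplicate; DMSO 0.5% v/v. Taxol positive control; DMSO-normalized bidirectional curve fitting.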

[5] = APR_HepG2_MitoticArrest_24hr: Apredica 24-hour HepG2 Assay for Mitotic Arrest (AID 2282910); conditions: high-content imaging, actives raise or lower the signal
How it was run: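 Treatment lasted 24 hr in the human HepG2 line at 0.39–200 uM, solvent held at 0.5% DMSO. Fixed cells were stained with Hoechst 33342 and anti-phospho-histone H3, imaged at 20x, and analysed by gain- or loss-of-signal fitting against DMSO.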

[6] = APR_HepG2_MitoMembPot_24hr: Apredica 24-hour HepG2 Assay for Mitochondrial Membrane Potential (AID 2282911); conditions: imaging, actives raise or lower the signal
How it was run: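 Human hepatoma HepG2 cultures received ten compound concentrations up to 200 uM for 24 hr. Membrane-potential dye signal, captured by automated fluorescence microscopy, was scored for gain or loss against DMSO controls.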

[7] = APR_HepG2_MitoMass_24hr: Apredica 24-hour HepG2 Assay for Mitochondrial Mass (AID 2282912); conditions: high-content imaging, actives raise or lower the signal
How it was run: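 HepG2, 24 hr dosing, 10 concentrations 0.39–200 uM in duplicate, DMSO 0.5% final. MitoTracker Red CMXRos 250 nM, 30 min pre-fix; 3.7% formaldehyde fix. Imaging-based fluorescence intensity; gain/loss fit vs DMSO baseline.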

[8] = APR_HepG2_p53Act_24hr: Apredica 24-hour HepG2 Assay for p53 Activation (AID 2282913); conditions: high-content imaging, actives raise or lower the signal;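 note: p53 protein immunofluorescence averaged per cell in HepG2 with Hoechst nuclei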
How it was run: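 Automated fluorescence imaging quantifies p53 immunostaining in HepG2 cells after a 24 hr exposure (0.39–200 uM, duplicate, 0.5% DMSO). Nuclei are located by Hoechst 33342 staining.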

[9] = APR_HepG2_CellCycleArrest_72hr: Apredica 72-hour HepG2 Assay for Cell Cycle Arrest (AID 2282914); conditions: high-content imaging, actives raise or lower the signal
How it was run: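 Cell cycle arrest in HepG2 was scored from nuclear DNA content after 72 hr compound treatment (0.39–200 uM). Activity, either gain or loss, was fitted against the DMSO baseline.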

[10] = APR_HepG2_CellLoss_72hr: Apredica 72-hour HepG2 Assay for Cell Loss (AID 2282915); conditions: high-content imaging
How it was run: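 HepG2 cells were exposed for 72 hr to compounds at 0.39–200 uM (ten concentrations, duplicate) in 0.5% v/v final DMSO. Nuclei were stained with Hoechst 33342 after 3.7% formaldehyde fixation, imaged at 20x, and counted; fits bidirectional versus DMSO.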

[11] = APR_HepG2_P-H2AX_72hr: Apredica 72-hour HepG2 Assay for H2AX Phosphorylation (AID 2282916); conditions: imaging, actives raise or lower the signal;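 note: phospho-histone H2A.x immunostain intensity per cell marking DNA damage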
How it was run: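 Readout: phospho-H2A.x immunofluorescence (FITC secondary) plus Hoechst nuclear stain, high-content imaging at 20x, six fields/well. HepG2, 72 hr compound exposure, 0.39–200 uM, final DMSO 0.5% v/v. Gain or loss fitted relative to DMSO baseline.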

[12] = APR_HepG2_MitoMembPot_72hr: Apredica 72-hour HepG2 Assay for Mitochondrial Membrane Potential (AID 2282917); conditions: imaging, actives raise or lower the signal
How it was run: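 HepG2 cells exposed 72 h to compounds at 0.39–200 uM (0.5% v/v DMSO, duplicates); MitoTracker Red CMXRos 250 nM loaded 30 min before 3.7% formaldehyde fixation, imaged by HCS fluorescence. Bidirectional fit versus DMSO.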

[13] = APR_HepG2_MitoticArrest_72hr: Apredica 72-hour HepG2 Assay for Mitotic Arrest (AID 2282918); conditions: high-content imaging, actives raise or lower the signal
How it was run: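 Mitotic arrest in HepG2 is scored from phospho-histone H3 staining after 72 hr dosing across 0.39–200 uM, with DMSO at 0.5% v/v. Nuclei are identified by Hoechst 33342 and fluorescence intensity is quantified per cell.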

[14] = APR_HepG2_MicrotubuleCSK_72hr: Apredica 72-hour HepG2 Assay for Microtubule CSK Stabilty (AID 2282919); conditions: HepG2 microtubule cytoskeleton, high-content imaging, actives raise or lower the signal
How it was run: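 Ten-point dosing (0.39–200 uM, 0.5% DMSO) of HepG2 for 72 hr, with taxol as the cytoskeletal positive control. The cells were formaldehyde-fixed and then stained with alpha-tubulin/Cy5 and Hoechst. Imaging at 20x used a −2 um Z offset for tubulin.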

[15] = APR_HepG2_P-H2AX_24hr: Apredica 24-hour HepG2 Assay for H2AX Phosphorylation (AID 2282920); conditions: high-content imaging, actives raise or lower the signal
How it was run: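 Signal comes from a FITC-labeled secondary detecting phospho-histone H2A.x in fixed HepG2 cells, quantified by automated imaging at 20x. Dosing ran 24 hr across 0.39–200 uM with 0.5% v/v DMSO.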

[16] = APR_HepG2_StressKinase_72hr: Apredica 72-hour HepG2 Assay for Stress Kinase (AID 2282921); conditions: HepG2 stress kinase (phospho-c-Jun) imaging, actives raise or lower the signal
How it was run: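 Phospho-c-Jun immunofluorescence measured by high-content imaging at 20x, six fields per well; bidirectional curve fitting against DMSO as baseline. Dosing: 0.39–200 uM, 72 h, 0.5% DMSO final.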

[17] = APR_HepG2_StressKinase_24hr: Apredica 24-hour HepG2 Assay for Stress Kinase (AID 2282922); conditions: HepG2 stress kinase (phospho-c-Jun) imaging, actives raise or lower the signal
How it was run: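 After 24 hr compound treatment (up to 200 uM, final DMSO 0.5% v/v), HepG2 cells are fixed and multiplex-labeled; phospho-c-Jun intensity is captured by high-content fluorescence imaging and analyzed relative to DMSO.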

[18] = APR_HepG2_p53Act_72hr: Apredica 72-hour HepG2 Assay for p53 Activation (AID 2282923); conditions: high-content imaging, actives raise or lower the signal;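 note: average cellular p53 protein immunofluorescence intensity in HepG2 cells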
How it was run: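 Readout: p53 immunofluorescence quantified by automated high-content imaging at 20x, six fields per well, nuclei located via Hoechst. Dosing ran 72 hr over ten concentrations from 0.39 to 200 uM; bidirectional curve fitting against DMSO baseline.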

[19] = APR_HepG2_MitoMass_72hr: Apredica 72-hour HepG2 Assay for Mitochondrial Mass (AID 2282924); conditions: high-content imaging, actives raise or lower the signal;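 note: MitoTracker Red CMXRos stain intensity per cell imaged as mitochondrial mass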
How it was run: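 Steps: treat HepG2 72 hr (0.39–200 uM, duplicate wells); load MitoTracker Red CMXRos, 250 nM, 30 min; fix with 3.7% formaldehyde, permeabilise with 0.5% Triton X-100; capture images, nuclei via Hoechst 33342; fit bidirectionally against DMSO.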

[20] = APR_HepG2_NuclearSize_72hr: Apredica 72-hour HepG2 Assay for Nuclear Size (AID 2282925); conditions: high-content imaging, actives raise or lower the signal
How it was run: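 Compounds (0.39–200 uM, final DMSO 0.5%) were applied to HepG2 for 72 hr. Cells were then formaldehyde-fixed, permeabilized and labelled with Hoechst 33342. Nuclear diameter was quantified from six images per well.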

Measured: AC50

c1ccc2c(c1)-c1cccc3cccc-2c13
active: [3] 85.7 µM | [5] 107 µM | [9] 111 µM | [10] 106 µM | [11] 108 µM | [13] 87.1 µM
inactive: [1] | [2] | [4] | [6] | [7] | [8] | [12] | [14] | [15] | [16] | [17] | [18] | [19] | [20]

Nc1ccc(Cl)cc1N
inactive: [2] | [3] | [4] | [5] | [6] | [7] | [12] | [16] | [17] | [19] | [20]
active: [1] 0.162 µM | [8] 0.944 µM | [9] 1.46 µM | [10] 1.1 µM | [11] 5.9 µM | [13] 2.4 µM | [14] 3.83 µM | [15] 1.2 µM | [18] 3.54 µM

O=Cc1ccco1
inactive: [1] | [2] | [3] | [4] | [5] | [6] | [7] | [8] | [9] | [10] | [11] | [12] | [13] | [14] | [15] | [16] | [17] | [18] | [19] | [20]

CCC12COCN1COC2
active: [1] 45.1 µM | [5] 93.6 µM | [8] 86 µM | [11] 82.1 µM | [13] 83.2 µM | [15] 87.6 µM | [17] 99.5 µM | [18] 79.2 µM
inactive: [2] | [3] | [4] | [6] | [7] | [9] | [10] | [12] | [14] | [16] | [19] | [20]

Cc1ccc(N=C=O)cc1N=C=O
inactive: [1] | [2] | [3] | [4] | [5] | [6] | [7] | [8] | [9] | [10] | [11] | [12] | [13] | [14] | [15] | [16] | [17] | [18] | [19] | [20]

c1ccc(NNc2ccccc2)cc1
inactive: [1] | [2] | [3] | [4] | [5] | [6] | [7] | [12] | [14] | [15] | [16] | [17] | [20]
active: [8] 110 µM | [9] 104 µM | [10] 97.9 µM | [11] 100 µM | [13] 100 µM | [18] 98.9 µM | [19] 150 µM

c1ccc2c(c1)oc1ccccc12
active: [13] 0.0888 µM
inactive: [1] | [2] | [3] | [4] | [5] | [6] | [7] | [8] | [9] | [10] | [11] | [12] | [14] | [15] | [16] | [17] | [18] | [19] | [20]

CC(C)(C)C(O)(CCc1ccc(Cl)cc1)Cn1cncn1 (stereo not drawn)
inactive: [1] | [2] | [6] | [12] | [20]
active: [3] 104 µM | [4] 115 µM | [5] 107 µM | [7] 124 µM | [8] 110 µM | [9] 102 µM | [10] 116 µM | [11] 111 µM | [13] 99.6 µM | [14] 107 µM | [15] 113 µM | [16] 113 µM | [17] 108 µM | [18] 121 µM | [19] 105 µM

Brc1ccc(Oc2ccccc2)cc1
inactive: [1] | [2] | [4] | [5] | [6] | [7] | [8] | [9] | [11] | [12] | [14] | [15] | [16] | [17] | [18] | [19] | [20]
active: [3] 114 µM | [10] 109 µM | [13] 100 µM

Cc1ccc(N)cc1
inactive: [1] | [2] | [3] | [4] | [5] | [6] | [7] | [8] | [10] | [11] | [12] | [13] | [14] | [15] | [16] | [17] | [18] | [19] | [20]

OCCCBr
inactive: [1] | [2] | [3] | [4] | [5] | [6] | [7] | [8] | [10] | [11] | [12] | [13] | [14] | [15] | [16] | [17] | [18] | [19] | [20]

COc1cc(C=O)cc2c1[C@H](COC(N)=O)[C@]1(OC(C)=O)ON2C[C@H]2[C@@H]1N2C(C)=O
active: [6] 0.474 µM
inactive: [1] | [2] | [3] | [4] | [5] | [7] | [8] | [9] | [10] | [11] | [12] | [13] | [14] | [15] | [16] | [17] | [18] | [19] | [20]
